From PubChem BioAssay (NCI)
About 79,000 compounds went through this panel and 15% of them were active in at least one assay; those are over-represented in the sample as a whole. Active and inactive are the calls of the source. Cut-off read from the data, not from the text of the source: active = growth inhibition above about 70%; inactive = the rest.

Assays:
[1] = NCI Yeast Anticancer Drug Screen. Data for the mec2-1 strain (AID 157); details: S. cerevisiae mec2-1 strain, hits give high values
In short: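 Growth inhibition is read against vehicle-treated controls after compound exposure of the mec2-1 yeast strain, which is defective in DNA damage repair or cell cycle control.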

[2] = NCI Yeast Anticancer Drug Screen. Data for the rad14 strain (AID 159);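 note: 0% = growth of vehicle-treated control cultures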; details: S. cerevisiae rad14 strain growth inhibition, hits give high values
In short: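 DNA repair-defective yeast, compound-exposed; % growth inhibition derived by comparison with vehicle-treated controls.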

[3] = NCI Yeast Anticancer Drug Screen. Data for the sgs1 mgt1 strain (AID 161);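 note: 0% = growth of cultures given vehicle only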; details: S. cerevisiae sgs1 mgt1 strain, hits give high values
In short: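 Compounds are added to genetically altered yeast, and growth is compared with cultures given vehicle alone to give percent inhibition.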

[4] = NCI Yeast Anticancer Drug Screen. Data for the CLN2oe strain (AID 163);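 note: 0% = growth of vehicle-only control cultures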; details: S. cerevisiae CLN2oe strain, hits give high values
In short: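 Compound-treated yeast; growth vs vehicle ctrl = % inhibition. Genetically altered strain (cell-cycle control).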

[5] = NCI Yeast Anticancer Drug Screen. Data for the cln2 rad14 strain (AID 165);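 note: 0% = growth equal to vehicle treated cultures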; details: S. cerevisiae cln2 rad14 strain, hits give high values
In short: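 Growth inhibition, relative to vehicle-treated controls, is the read-out. The test organism is a yeast strain with defined genetic alterations, cln2 rad14.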

[6] = NCI Yeast Anticancer Drug Screen. Data for the bub3 strain (AID 167); details: S. cerevisiae bub3 mutant strain, hits give high values
In short: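 In this screen, a yeast mutant lacking normal mitotic checkpoint function is challenged with compound. Relative growth versus vehicle gives the inhibition value.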

[7] = NCI Yeast Anticancer Drug Screen. Data for the wt2 strain (AID 169);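 note: 0% = growth of vehicle-treated yeast cultures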; details: S. cerevisiae wt2 strain growth inhibition, hits give high values
In short: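 Compound exposure of yeast; growth compared with vehicle controls; inhibition reported.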

[8] = NCI Yeast Anticancer Drug Screen. Data for the mlh1 strain (AID 171);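 note: 0% = growth of vehicle-treated control cultures of the same strain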; details: S. cerevisiae mlh1 strain growth inhibition, hits give high values
In short: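 Compounds are applied to a genetically altered yeast strain, and its growth is compared with that of vehicle-treated cultures to give percent inhibition.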

[9] = NCI Yeast Anticancer Drug Screen. Data for the sgs1 strain (AID 173);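 note: 0% = growth of vehicle-only control cultures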; details: S. cerevisiae sgs1 mutant, hits give high values
In short: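 Compounds applied to genetically altered yeast; growth compared with vehicle-treated cultures to give % inhibition.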

[10] = NCI Yeast Anticancer Drug Screen. Data for the mlh1 rad18 strain (AID 175); details: S. cerevisiae mlh1 rad18 strain growth inhibition, hits give high values
In short: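 Cells of a genetically altered yeast strain, deficient in DNA damage repair, were treated with compound. Their growth was then compared with that of vehicle-treated cultures to give inhibition.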

[11] = NCI Yeast Anticancer Drug Screen. Data for the rad18 strain (AID 177); details: S. cerevisiae rad18 mutant growth inhibition, hits give high values
In short: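 Compounds are applied to a repair-deficient yeast strain, and growth is compared with that of vehicle-treated cultures to give percent inhibition.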

[12] = NCI Yeast Anticancer Drug Screen. Data for the rad52 strain (AID 147);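 note: 0% = growth of vehicle-treated control cultures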; details: S. cerevisiae rad52 mutant growth inhibition, hits give high values
In short: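 DNA repair-defective yeast; compound exposure; growth scored against vehicle controls.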

[13] = NCI Yeast Anticancer Drug Screen. Data for the wt1 strain (AID 149);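 note: 0% = growth of vehicle-treated wt1 cultures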; details: S. cerevisiae wt1 strain (SPY 50644) growth inhibition, hits give high values
In short: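 wt1 strain grown with compound or vehicle; inhibition taken from the growth difference.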

[14] = NCI Yeast Anticancer Drug Screen. Data for the rad50EPP+ strain (AID 151);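 note: 0% = growth of vehicle-treated control cultures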; details: S. cerevisiae rad50 mutant strain, hits give high values
In short: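 rad50EPP+ yeast treated with test compounds. Readout: growth vs vehicle control.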

[15] = NCI Yeast Anticancer Drug Screen. Data for the rad50 strain (AID 155);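 note: 0% = growth of vehicle-only cultures of the same strain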; details: S. cerevisiae rad50 strain growth inhibition, hits give high values
In short: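 DNA repair mutant yeast, compound exposure, growth read-out; inhibition is taken relative to vehicle.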

[16] = at 5.0 µM (retest, dose inferred, filed as 0.5)
[17] = at 50.0 µM (retest, dose inferred, filed as 5.0)

Measured: growth inhibition

C=CC[N+]12CN3CN(CN(C3)C1)C2
inactive: [2]; at 1.2 µM -35% | [2]; at 3.7 µM -34% | [2]; at 11.0 µM -31% | [2]; at 33.0 µM -16% | [2]; at 100.0 µM 31% | [3]; [16] -2% | [3]; at 50.0 µM 59.8% | [4]; at 1.2 µM -24% | [4]; at 3.7 µM -32% | [4]; at 11.0 µM -17% | [4]; at 33.0 µM -9% | [5]; [16] 67% | [5]; at 50.0 µM 7.55% | [6]; at 1.2 µM -1% | [6]; at 3.7 µM 12% | [6]; [16] 20% | [6]; at 11.0 µM 12% | [6]; at 50.0 µM 2.1% | [7]; at 1.2 µM -49% | [7]; at 3.7 µM -52% | [7]; at 11.0 µM -52% | [7]; at 33.0 µM -28% | [7]; at 100.0 µM 23% | [8]; at 1.2 µM -25% | [8]; at 3.7 µM -22% | [8]; at 11.0 µM -23% | [8]; at 33.0 µM 13% | [9]; at 1.2 µM -20% | [9]; at 3.7 µM -17% | [9]; at 11.0 µM -21% | [9]; at 33.0 µM -4% | [9]; at 100.0 µM 43% | [10]; [16] 38% | [10]; [17] 52% | [10]; at 50.0 µM 10.2% | [11]; at 1.2 µM 18% | [11]; at 3.7 µM 19% | [11]; at 11.0 µM -13% | [11]; at 33.0 µM 13% | [11]; at 100.0 µM 12%
active: [1]; at 100.0 µM 98% | [3]; [17] 98% | [4]; at 100.0 µM 70% | [5]; [17] 96% | [6]; at 33.0 µM 75% | [6]; [17] 97% | [6]; at 100.0 µM 94% | [8]; at 100.0 µM 74%

CNC(=O)OCC1C2=C(C(=O)C(C)=C(N)C2=O)N2CC3C(N3C)C12OC (stereo not drawn)
active: [12]; at 100.0 µM 72% | [10]; [17] 92% | [11]; at 33.0 µM 73% | [11]; at 100.0 µM 86%
inactive: [12]; at 1.2 µM 8% | [12]; at 3.7 µM 50% | [12]; at 11.0 µM 52% | [12]; at 33.0 µM 49% | [13]; at 1.2 µM -2% | [13]; at 3.7 µM 4% | [13]; at 11.0 µM 4% | [13]; at 33.0 µM 2% | [13]; at 100.0 µM 17% | [14]; at 1.2 µM 0% | [14]; at 3.7 µM 10% | [14]; at 11.0 µM 22% | [14]; at 33.0 µM 30% | [14]; at 100.0 µM 41% | [15]; at 1.2 µM -12% | [15]; at 3.7 µM 6% | [15]; [16] 37% | [15]; at 11.0 µM 15% | [15]; at 33.0 µM 22% | [15]; [17] 63% | [15]; at 50.0 µM 51.6% | [15]; at 100.0 µM 52% | [1]; at 1.2 µM -14% | [1]; at 3.7 µM 2% | [1]; [16] 20% | [1]; at 11.0 µM -1% | [1]; at 33.0 µM 16% | [1]; [17] 61% | [1]; at 50.0 µM 55% | [1]; at 100.0 µM 49% | [2]; at 1.2 µM -18% | [2]; at 3.7 µM -9% | [2]; at 11.0 µM 0% | [2]; at 33.0 µM 14% | [2]; at 100.0 µM 46% | [4]; at 1.2 µM 20% | [4]; at 3.7 µM 22% | [4]; at 11.0 µM 17% | [4]; at 33.0 µM 35% | [4]; at 100.0 µM 37% | [5]; [16] 10% | [5]; [17] 44% | [5]; at 50.0 µM 43.1% | [6]; at 1.2 µM 1% | [6]; at 3.7 µM -4% | [6]; [16] 20% | [6]; at 11.0 µM -5% | [6]; at 33.0 µM 9% | [6]; [17] 43% | [6]; at 50.0 µM 29.4% | [6]; at 100.0 µM 23% | [7]; at 1.2 µM -33% | [7]; at 3.7 µM -40% | [7]; at 11.0 µM -39% | [7]; at 33.0 µM -5% | [7]; at 100.0 µM 21% | [8]; at 1.2 µM -17% | [8]; at 3.7 µM -4% | [8]; at 11.0 µM -6% | [8]; at 33.0 µM 14% | [8]; at 100.0 µM 39% | [9]; at 1.2 µM 4% | [9]; at 3.7 µM 8% | [9]; at 11.0 µM 18% | [9]; at 33.0 µM 29% | [9]; at 100.0 µM 54% | [10]; [16] 63% | [10]; at 50.0 µM 67.4% | [11]; at 1.2 µM 12% | [11]; at 3.7 µM 13% | [11]; at 11.0 µM 39%
